From PubChem BioAssay
Compounds with a hit are over-represented: about 2.9% of the library has one in this group of screens.
Nrf2 activator: qHTS of Nrf2 Activators; 410,000 compounds, 0.31% hits; AREc32 ARE-luciferase reporter (MCF7-derived line), luminescence, 24 h; Potency, µM (doses to about 46.1 µM), inactives show top-dose activation, usual class: activators; AID 624171, 2012; further: % of control where 0% means no effect; nearly all actives have a fitted effect of over 65% in size
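Each well held 1000 AREc32 cells, which were incubated with compound for 24 hr at 37 deg C after overnight attachment, and ARE reporter activity was quantified by firefly luciferase luminescence.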
A549 tox: Nrf2 qHTS screen for inhibitors: counterscreen for cytotoxicity | A549 ARE-Fluc cells, CellTiter-Fluor viability, 18-24 h | Potency, µM (series often up to 46 µM), without a hit: at the top dose activity change, negative = cytotoxicity, actives largely listed as inhibitors | 390,000 compounds, 0.16% hits | AID 504648, 2011; further: on the % scale 0 is the no-effect control and ±100 the full control effect
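Cytotoxicity counterscreen: CellTiter-Fluor fluorescence was measured in A549 ARE_Fluc cells after 18-24 h of compound exposure in a concentration series. The subsequent BugLite luminescent read reports ARE-luciferase activity.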
ATXN2 expr inh: Primary qHTS for Inhibitors of ATXN expression; HEK-293 ATXN2-luciferase reporter, luminescence, 24 h; Potency, µM (doses to about 57 µM), inactives show at the highest dose activity change, negative = inhibition, usual class: inhibitors; 360,000 compounds, 0.72% hits; AID 1745845, 2022; further: on the % scale 0 is the no-effect control and ±100 the full control effect; nearly all actives have a fitted effect of over 55% in size
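ATXN2-luciferase reporter cells (luciferase flanked by upstream and downstream ATXN2 gene portions) were treated 24 h at 37 °C with compounds at up to 57 uM. SteadyGlo luminescence gave expression; GF-AFC fluorescence gave viability.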
Nrf2 block: Nrf2 qHTS screen for inhibitors. Potency, µM (doses to about 46 µM), inactives show at the top dose activity change, negative = inhibition, most hits filed as inhibitors. 360,000 compounds, 2.1% hits. AID 504444, 2011. A549 ARE-Fluc reporter, luciferase luminescence, 18-24 h; further: on the % scale 0 is the no-effect control and ±100 the full control effect; nearly all actives have a fitted effect of over 60% in size
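Reporter: ARE-Fluc in A549. Exposure: 18-24 h, 37 °C, 5% CO2, 5% FBS OPTI-MEM. Readouts: fluorescent cytotoxicity (CellTiter-Fluor), then luminescent Nrf2 signal after BugLite.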
ATXN viability: Viability Counterscreen for Primary qHTS for Inhibitors of ATXN expression | S2 cells (HEK-293 line with an ATXN2-luciferase reporter) viability, CellTiter-Fluor protease fluorescence, 24 h | Potency, µM (series often up to 56.7 µM), actives largely listed as cytotoxic | 400,000 compounds, 0.49% hits; further: nearly all actives have a fitted effect of over 40% in size
* = called active by the depositor; i = inactive; u = inconclusive; x = not tested or not shown; [ ] = another dose, or the depositor's remark. The call rests on the fitted dose curve; in most records, active means well fitted curve in the direction sought with a large enough effect; inconclusive means small, poorly fitted or top-dose-only effect, or another doubt; inactive means no such curve, though single readings can be large; an effect the other way counts as inactive or inconclusive. Potency means the concentration at half of the fitted maximal effect.

SMILES	Nrf2 activator	A549 tox	ATXN2 expr inh	Nrf2 block	ATXN viability
O=C(COC(=O)C1(c2ccccc2F)CCCC1)NCc1ccc2c(c1)OCO2	0%	-1%	5%	-2%	i
COc1ccccc1C1CN(CCNC(=O)c2ccccc2Cl)Cc2ccccc2O1 (configuration not stated)	x	x	x	x	i
Cc1nn(-c2ccc(N3CCCC3)nn2)c(C)c1CCC(=O)N1CCN(c2ccccc2F)CC1	1%	-1%	x	u	x
O=S(=O)(Nc1nc2ccccc2nc1N1CCN(c2ccccc2F)CC1)c1ccc(Cl)cc1	-1%	u	x	23µM*	x
CCCOc1ccc(C(=O)NNC(=S)NC(=O)CC)cc1	0%	u	28µM*	4.6µM*	x
Cc1cc(NCc2ccccc2)n2ncc(-c3ccccc3)c2n1	3%	2%	181%	u	i
COc1cc2c(cc1OC)C(c1ccc(-c3ccc(Cl)cc3Cl)o1)=NCC2	4%	u	u	u	u
CC(=O)c1c(C)oc2c1C(=O)c1ccccc1C2=O	0%	1%	u	4%	u
COc1ccc(/C=C/c2cc(C(=O)O)c3ccccc3n2)cc1	-2%	0%	2.2µM*	6.5µM*	i
Cn1cc(-c2ccc3nnc(C(F)(F)c4ccc5ncccc5c4)n3n2)cn1	x	x	-23%	x	x
CCN1C(=O)[C@H]2[C@@H](c3ccc(SC4CCCCC4)cc3)N[C@@](CC(C)C)(C(=O)OC)[C@H]2C1=O	-1%	-2%	-20%	21µM*	i
COc1ccc(CN(C(=O)CSc2nnc(-c3ccccc3F)o2)c2ccc(F)cc2)cc1	-1%	-6%	-11%	21µM*	i
CC(C)OP(=O)(OC(C)C)/C(C=O)=N\Nc1ccc([N+](=O)[O-])cc1	5%	-21%	x	u	28µM*
COc1ccc(-n2c(=O)c3c4c(sc3n(Cc3ccccc3)c2=O)CN(C(C)=O)CC4)cc1OC	5%	0%	-15%	-8%	i
CCN(CC)CCCNc1nc2ccccc2c2[nH]c3ccc(OC)cc3c12	-1%	u	u	u	6µM*
CC(=O)O[C@H]1C[C@@H]2CC[C@H]3[C@H]4C[C@H]([N+]5(C)CCCCC5)[C@@H](OC(C)=O)[C@@]4(C)CC[C@@H]3[C@@]2(C)C[C@H]1[N+]1(C)CCCCC1	x	x	2%	x	x
CCc1ccc2nc(N3CCN(C(=O)c4ccccc4)CC3)sc2c1	0%	-9%	x	x	x
Cc1ccccc1OCC(=O)Nc1ccc(C)c(S(=O)(=O)N2CCCCCC2)c1	1%	-23%	-15%	23µM*	i
CCN1/C(=C/c2ccc3cc(C)ccc3[n+]2CC)Sc2ccc3sccc3c21	-1%	u	u	6.5µM*	i
O=C(Nc1ccccc1C(=O)N/N=C/c1ccco1)c1ccc(F)cc1	2.8µM*	8%	-9%	3%	i
Nc1ncnc(Sc2ncccn2)c1[N+](=O)[O-]	-2%	-16%	u	u	24µM*
NS(=O)(=O)c1ccc(N/N=C/c2cn(-c3ccccc3)nc2-c2ccccc2)c([N+](=O)[O-])c1	0%	21µM*	x	23µM*	11µM*
CC(C)C[C@H]1CNC(=S)N1C[C@H]1CCCN1C[C@H](CC(C)C)N1C[C@H](Cc2ccc(O)cc2)N(CCc2ccccc2)C1=S	-2%	x	u	x	7.1µM*
COc1ccc2cc(C(=O)N3CCN(Cc4ccc5c(c4)OCO5)CC3)[nH]c2c1	3%	-26%	-26%	21µM*	i
O=C(NCCc1nnc2n1CCN(CC1CC=CCC1)CC2)c1ccc(F)cc1 (configuration not stated)	x	x	x	x	i
SMILES	Nrf2 activator	A549 tox	ATXN2 expr inh	Nrf2 block	ATXN viability
COc1ccc(C(=O)NC(Nc2ccc(C)cc2)C(Cl)(Cl)Cl)cc1 (configuration not stated)	4%	u	-20%	21µM*	i
COc1ccc(CN2CCC(n3cc(C(=O)N4CCCC4)nn3)CC2)c(OC)c1C	x	x	x	x	i
COc1ccc(CNC(=O)C2Cc3c(-c4ccccc4)ccnc3O2)cc1OC (configuration not stated)	2%	x	-2%	x	i
COc1ccc(NS(=O)(=O)c2cccc(NC(=O)CCC(=O)c3ccc(Cl)cc3)c2)cc1	9%	-28%	-15%	21µM*	u
CC(C)(C)C1C/C(=C/c2ccccn2)C(=O)/C(=C/c2ccccn2)C1 (configuration not stated)	u	5.8µM*	1.4µM*	5.8µM*	1.8µM*
O=C(OCC#CCSc1nnc(-c2cccc3ccccc23)o1)c1sc2ccccc2c1Cl	x	0%	x	1%	x
COC(=O)c1c(-c2cccs2)csc1NC(=O)COc1ccccc1	4%	u	x	5%	x
COc1cc(NS(=O)(=O)c2ccc(C)cc2C)cc(OC)c1OC	0%	-21%	-12%	10µM*	i
COc1ccc(NC(=O)c2c(NC(=O)c3ccncc3)sc3c2CCC(C(C)(C)C)C3)cc1 (configuration not stated)	1%	-15%	0%	18µM*	i
O=C(c1cn(C2CCCN(Cc3cc(Cl)ccc3O)C2)nn1)N1CCCCC1 (configuration not stated)	x	x	x	x	i
COC(=O)c1ccc(N2CCC(c3cc(-c4ccc(OC)cc4)n[nH]3)CC2)c([N+](=O)[O-])c1	0%	-30%	-19%	u	u
COC(=O)c1ccc(N=C2S/C(=C\c3cc(C)n(-c4cccnc4)c3C)C(=O)N2C)cc1	0%	u	u	26µM*	i
Cc1cc(C)n(-c2nc(C)c(C)c(=O)n2CC(=O)Nc2ccc([N+](=O)[O-])cc2)n1	0%	-9%	x	x	x
Cc1ccc(C)c(CN2CCCN(Cc3ccccc3C)S2(=O)=O)c1	4%	3%	x	6%	x
CC(=O)NCCNc1nc2cc(-c3ccccc3)sc2c(=O)n1C	1%	x	-11%	x	i
Cc1occc1C(=O)O/N=C(\N)c1ccc(Cl)cc1	6.3µM*	3%	45%	u	u
Oc1ccc(C[C@H]2CNC(=S)N2CC2CCCN2C[C@H](Cc2ccc(O)cc2)N2C[C@H](Cc3ccc(O)cc3)N(CC3CCCCC3)C2=S)cc1 (some centres not stated)	-3%	u	0%	13µM*	u
C#CCOCCOCCOCCNc1nc(N2CCN(C(=O)CCCCCCCCCCNC(=O)Cn3cc(CCCCCN)nn3)CC2)nc(N2CCN(C(=O)CCCCCCCCCCNC(=O)[C@H]([C@@H](C)CC)n3cc(CCCCN=C(N)N)nn3)CC2)n1	-3%	u	20µM*	u	16µM*
O=C(COC(=O)C1(c2ccccc2F)CCCC1)NCc1cccs1	0%	-11%	2%[11.3 µM]	21µM*	i
CCCOc1ccc(C2C(C(=O)c3cc4ccccc4o3)=C(O)C(=O)N2c2cc(C)on2)cc1 (configuration not stated)	0%	21µM*	47%	u	u
COc1ccc(Cn2nnnc2C(CC(C)C)N2CCN(c3ccccc3)CC2)cc1 (configuration not stated)	-1%	0%	-19%	x	i
CCCSCCCNC(=O)c1ccc2c(c1)nc1n2CCCCC1	0%	1%	x	x	x
CCCCC(=O)NC(=S)NNC(=O)c1ccc(Cl)cc1Cl	-1%	0%	-4%	u	i
CC1CCN(C(=O)CSc2nc(-c3ccc(C(C)C)cc3)no2)CC1	7%	-17%	-24%	u	u
O=C(COc1ccccc1Cl)NCC1(N2CCOCC2)CCCCC1	3%	0%	x	4%	x
